# The supplement of paper PMC10849652
# Of roughly 8,800 targets only a part is listed; those with a hit were picked by preference. About 0.5% of all pairs of compound and target were hits. Values without a mark were called inactive.
# Tests used:
# Assay in all cases: log2 fold change, soluble protein after heating vs DMSO (PISA); higher = thermal stabilisation; K562 lysate, 10 uM; active = over 0.2 and 3.5 SD of the protein, either way, in both replicates (recomputed)
# nilotinib = compound: Cc1cn(-c2cc(NC(=O)c3ccc(C)c(Nc4nccc(-c5cccnc5)n4)c3)cc(C(F)(F)F)c2)cn1 [nilotinib]
# Procedure, shortened: (§1)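 Dounce homogenisation of K562 pellets in PBS pH 7.4 with 1 mM MgCl2 produced a crude extract, used at 1 mg/mL protein. Exposure to 10 μM compound lasted 30 min, and aliquots were then heated for 3 min across 48°C-58°C, pooled and brought to 0.5% NP-40 at 4°C. The supernatant after 21,000xg for 90 min was quantified by TMTpro 16plex LC-MS/MS with channel sums equalised. Duplicate values are given as log-two fold change in thermal stability relative to solvent controls.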
# [1] = compound: Cc1nc(Nc2n[nH]c3c2CN(C(=O)N[C@H](CN(C)C)c2ccccc2)C3(C)C)c2sccc2n1
# Procedure, shortened: as §1
# dasatinib = compound: Cc1nc(Nc2ncc(C(=O)Nc3c(C)cccc3Cl)s2)cc(N2CCN(CCO)CC2)n1 [dasatinib]
# Procedure, shortened: as §1
# [2] = compound: Cc1ncc(-c2ccnc(Nc3ccc(S(C)(=O)=O)cc3)n2)n1C(C)C
# Procedure, shortened: as §1
# [3] = compound: Cn1cc(-c2ccc3c(c2)CCN3C(=O)Cc2cccc(C(F)(F)F)c2)c2c(N)ncnc21
# Procedure, shortened: as §1
# quisinostat = compound: Cn1cc(CNCC2CCN(c3ncc(C(=O)NO)cn3)CC2)c2ccccc21 [quisinostat]
# Procedure, shortened: as §1
# tipifarnib = compound: Cn1cncc1[C@@](N)(c1ccc(Cl)cc1)c1ccc2c(c1)c(-c1cccc(Cl)c1)cc(=O)n2C [tipifarnib]
# Procedure, shortened: as §1
# [4] = compound: NC(=O)Nc1cc(-c2cccc(F)c2)sc1C(=O)N[C@H]1CCCNC1
# Procedure, shortened: as §1
# [5] = compound: NC(=O)c1cnc(N[C@@H]2CCCC[C@@H]2N)nc1Nc1cccc(-n2nccn2)c1
# Procedure, shortened: as §1
# [6] = compound: NC1(c2ccc(-c3nc4ccn5c(=O)[nH]nc5c4cc3-c3ccccc3)cc2)CCC1
# Procedure, shortened: as §1
# [7] = compound: NCC(=O)Nc1ccc(-n2nc(C(F)(F)F)cc2-c2ccc3c(ccc4ccccc43)c2)cc1
# Procedure, shortened: as §1
# vorinostat = compound: O=C(CCCCCCC(=O)Nc1ccccc1)NO [vorinostat]
# Procedure, shortened: as §1
# silmitasertib = compound: O=C(O)c1ccc2c(c1)nc(Nc1cccc(Cl)c1)c1ccncc12 [silmitasertib]
# Procedure, shortened: as §1
# [8] = compound: O=C1NC(=O)C(c2cnc3ccccn23)=C1c1cn2c3c(cc(F)cc13)CN(C(=O)N1CCCCC1)CC2
# Procedure, shortened: as §1
# entospletinib = compound: c1cn2cc(-c3ccc4cn[nH]c4c3)nc(Nc3ccc(N4CCOCC4)cc3)c2n1 [entospletinib]
# Procedure, shortened: as §1
# Chain of UniProt O95777 (O95777 whole entry, looked up): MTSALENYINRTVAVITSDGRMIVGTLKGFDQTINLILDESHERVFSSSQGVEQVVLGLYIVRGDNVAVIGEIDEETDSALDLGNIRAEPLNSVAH
# Chain of UniProt Q9UBU8 (Q9UBU8 whole entry, looked up): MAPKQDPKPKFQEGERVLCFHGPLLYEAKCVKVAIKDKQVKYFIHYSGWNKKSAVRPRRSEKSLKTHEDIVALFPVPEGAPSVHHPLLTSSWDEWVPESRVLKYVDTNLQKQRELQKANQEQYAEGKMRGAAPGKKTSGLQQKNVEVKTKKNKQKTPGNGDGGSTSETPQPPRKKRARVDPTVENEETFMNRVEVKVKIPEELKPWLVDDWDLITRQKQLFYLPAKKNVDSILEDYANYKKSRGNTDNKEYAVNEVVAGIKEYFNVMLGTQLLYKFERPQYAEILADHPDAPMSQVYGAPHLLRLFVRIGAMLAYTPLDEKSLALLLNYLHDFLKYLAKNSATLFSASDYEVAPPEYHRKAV
# Chain of UniProt Q8IWC1 (Q8IWC1 whole entry, looked up): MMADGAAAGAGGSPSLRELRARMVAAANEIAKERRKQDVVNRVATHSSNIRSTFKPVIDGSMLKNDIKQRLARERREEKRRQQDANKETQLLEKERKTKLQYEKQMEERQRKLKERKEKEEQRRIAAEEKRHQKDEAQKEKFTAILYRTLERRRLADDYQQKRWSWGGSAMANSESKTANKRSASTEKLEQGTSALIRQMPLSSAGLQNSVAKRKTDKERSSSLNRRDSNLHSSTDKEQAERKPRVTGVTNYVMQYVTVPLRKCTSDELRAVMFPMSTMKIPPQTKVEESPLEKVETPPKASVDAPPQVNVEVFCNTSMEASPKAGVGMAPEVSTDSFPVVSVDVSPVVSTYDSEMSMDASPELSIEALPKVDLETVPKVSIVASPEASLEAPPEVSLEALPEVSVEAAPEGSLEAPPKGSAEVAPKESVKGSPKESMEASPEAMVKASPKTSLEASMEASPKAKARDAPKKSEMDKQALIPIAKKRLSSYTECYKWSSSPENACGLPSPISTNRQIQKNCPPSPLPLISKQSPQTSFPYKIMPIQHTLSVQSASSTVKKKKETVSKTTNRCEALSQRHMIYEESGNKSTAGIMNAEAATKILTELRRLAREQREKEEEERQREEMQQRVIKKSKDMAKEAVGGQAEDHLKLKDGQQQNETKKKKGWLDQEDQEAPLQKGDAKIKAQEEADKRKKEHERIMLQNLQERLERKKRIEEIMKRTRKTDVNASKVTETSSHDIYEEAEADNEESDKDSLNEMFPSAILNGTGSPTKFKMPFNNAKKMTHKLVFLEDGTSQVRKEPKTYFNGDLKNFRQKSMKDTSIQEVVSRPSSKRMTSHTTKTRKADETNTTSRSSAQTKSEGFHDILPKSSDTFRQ
# Chain of UniProt Q07866 (Q07866 whole entry, looked up): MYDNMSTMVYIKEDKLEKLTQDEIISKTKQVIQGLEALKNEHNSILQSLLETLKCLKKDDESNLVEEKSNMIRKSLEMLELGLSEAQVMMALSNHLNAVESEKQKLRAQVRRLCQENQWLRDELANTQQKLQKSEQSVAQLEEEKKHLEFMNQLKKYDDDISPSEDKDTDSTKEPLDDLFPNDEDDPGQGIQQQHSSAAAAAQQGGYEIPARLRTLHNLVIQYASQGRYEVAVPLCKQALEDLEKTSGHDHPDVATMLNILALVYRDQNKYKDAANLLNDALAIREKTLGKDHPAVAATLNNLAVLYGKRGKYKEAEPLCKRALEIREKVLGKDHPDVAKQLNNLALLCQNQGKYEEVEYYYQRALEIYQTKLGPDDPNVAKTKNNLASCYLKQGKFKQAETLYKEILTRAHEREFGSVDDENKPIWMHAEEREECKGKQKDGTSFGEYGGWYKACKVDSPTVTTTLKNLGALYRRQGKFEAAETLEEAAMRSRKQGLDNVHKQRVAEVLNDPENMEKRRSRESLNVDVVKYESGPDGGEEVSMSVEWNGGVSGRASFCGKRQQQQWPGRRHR
# Chain of UniProt Q8WXB1 (Q8WXB1 whole entry, looked up): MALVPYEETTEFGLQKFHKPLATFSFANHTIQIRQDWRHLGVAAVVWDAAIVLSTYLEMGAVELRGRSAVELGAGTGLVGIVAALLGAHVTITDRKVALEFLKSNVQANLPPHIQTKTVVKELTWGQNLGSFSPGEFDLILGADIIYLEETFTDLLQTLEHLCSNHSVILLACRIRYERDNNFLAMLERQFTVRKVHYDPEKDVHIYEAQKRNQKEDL
# Chain of UniProt Q9Y2E5 (Q9Y2E5 whole entry, looked up): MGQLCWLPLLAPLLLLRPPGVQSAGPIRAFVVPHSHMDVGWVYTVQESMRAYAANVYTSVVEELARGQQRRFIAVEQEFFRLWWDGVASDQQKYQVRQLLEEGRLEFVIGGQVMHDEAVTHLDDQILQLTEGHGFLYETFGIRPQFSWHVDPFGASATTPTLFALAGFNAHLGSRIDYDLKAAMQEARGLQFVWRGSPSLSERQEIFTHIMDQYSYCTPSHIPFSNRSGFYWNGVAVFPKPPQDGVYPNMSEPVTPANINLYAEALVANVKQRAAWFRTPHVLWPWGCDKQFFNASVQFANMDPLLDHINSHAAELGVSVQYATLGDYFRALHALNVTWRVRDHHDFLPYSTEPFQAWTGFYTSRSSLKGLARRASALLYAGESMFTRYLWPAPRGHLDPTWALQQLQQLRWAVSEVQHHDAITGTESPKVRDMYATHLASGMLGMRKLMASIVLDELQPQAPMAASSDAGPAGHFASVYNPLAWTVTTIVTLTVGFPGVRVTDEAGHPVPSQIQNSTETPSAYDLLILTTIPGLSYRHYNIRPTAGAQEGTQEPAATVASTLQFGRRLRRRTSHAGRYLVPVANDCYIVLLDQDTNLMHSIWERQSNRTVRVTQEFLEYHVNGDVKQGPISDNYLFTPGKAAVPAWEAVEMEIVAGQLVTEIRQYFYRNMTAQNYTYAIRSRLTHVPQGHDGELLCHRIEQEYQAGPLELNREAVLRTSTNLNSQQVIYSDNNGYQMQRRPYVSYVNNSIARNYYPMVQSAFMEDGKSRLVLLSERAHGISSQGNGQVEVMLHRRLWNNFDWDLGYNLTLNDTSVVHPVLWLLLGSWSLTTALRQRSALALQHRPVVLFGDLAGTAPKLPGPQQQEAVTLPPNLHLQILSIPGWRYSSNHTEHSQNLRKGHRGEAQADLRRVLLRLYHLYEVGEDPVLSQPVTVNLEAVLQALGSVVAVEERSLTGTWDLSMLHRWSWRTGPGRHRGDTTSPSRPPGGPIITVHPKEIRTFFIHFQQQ
# Chain of UniProt Q9Y4K4 (Q9Y4K4 whole entry, looked up): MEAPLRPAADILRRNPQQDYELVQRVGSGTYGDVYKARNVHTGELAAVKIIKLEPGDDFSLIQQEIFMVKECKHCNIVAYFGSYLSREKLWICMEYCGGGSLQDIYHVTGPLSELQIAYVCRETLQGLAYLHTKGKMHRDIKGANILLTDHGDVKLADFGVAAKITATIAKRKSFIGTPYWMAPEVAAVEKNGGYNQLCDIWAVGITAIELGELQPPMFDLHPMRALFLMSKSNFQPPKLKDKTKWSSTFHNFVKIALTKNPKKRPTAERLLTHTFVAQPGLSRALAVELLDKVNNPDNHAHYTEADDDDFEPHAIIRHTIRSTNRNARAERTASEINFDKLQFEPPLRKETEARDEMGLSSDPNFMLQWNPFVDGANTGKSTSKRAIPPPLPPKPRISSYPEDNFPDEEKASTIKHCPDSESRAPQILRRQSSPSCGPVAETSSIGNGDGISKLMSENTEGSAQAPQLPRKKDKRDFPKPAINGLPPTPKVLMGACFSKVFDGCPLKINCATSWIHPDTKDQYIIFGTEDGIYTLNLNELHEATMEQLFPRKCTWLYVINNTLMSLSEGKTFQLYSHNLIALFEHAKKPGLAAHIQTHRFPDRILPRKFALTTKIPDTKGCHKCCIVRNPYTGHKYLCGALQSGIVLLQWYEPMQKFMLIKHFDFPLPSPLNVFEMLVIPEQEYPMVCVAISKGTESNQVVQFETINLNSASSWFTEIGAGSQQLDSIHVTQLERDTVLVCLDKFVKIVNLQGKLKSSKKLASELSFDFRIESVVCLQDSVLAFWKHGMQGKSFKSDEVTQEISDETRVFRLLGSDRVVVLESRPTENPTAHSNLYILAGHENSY
# Chain of UniProt Q9H204 (Q9H204 whole entry, looked up): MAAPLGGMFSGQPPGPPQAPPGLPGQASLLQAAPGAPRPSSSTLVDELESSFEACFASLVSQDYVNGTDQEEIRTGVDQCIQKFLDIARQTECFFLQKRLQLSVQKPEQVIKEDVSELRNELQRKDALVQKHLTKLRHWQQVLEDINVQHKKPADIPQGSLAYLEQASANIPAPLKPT
# Chain of UniProt P01116 (P01116 whole entry, looked up): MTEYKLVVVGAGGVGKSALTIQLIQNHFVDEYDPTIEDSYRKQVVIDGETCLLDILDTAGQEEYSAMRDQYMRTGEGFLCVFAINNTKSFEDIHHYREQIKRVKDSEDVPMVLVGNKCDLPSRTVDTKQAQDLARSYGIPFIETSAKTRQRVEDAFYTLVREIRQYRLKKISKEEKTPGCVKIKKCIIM
Target,log2 fold change (nilotinib),log2 fold change [1],log2 fold change (dasatinib),log2 fold change [2],log2 fold change [3],log2 fold change (quisinostat),log2 fold change (tipifarnib),log2 fold change [4],log2 fold change [5],log2 fold change [6],log2 fold change [7],log2 fold change (vorinostat),log2 fold change (silmitasertib),log2 fold change [8],log2 fold change (entospletinib)
LSM8 (UniProt O95777),0.132,0,0.012,0.045,0.004,-0.043,0.048,-0.02,-0.035,0.033,-0.052,0.063,-0.011,0.009,0.028
MAN2B2 (UniProt Q9Y2E5),-0.039,-0.173,0.051,-0.004,0.011,-0.033,-0.041,0.04,0.038,0.033,,0.117,-0.014,-0.005,0.019
KLC1 isoform 6 (UniProt Q07866),0.009,-0.017,-0.021,-0.009,0.009,-0.014,-0.005,-0.014,0.002,0.017,0.024,-0.231 (active),-0.004,-0.034,0.013
LUZP1 (UniProt Q86V48),0.013,-0.046,-0.004,-0.02,0.062,-0.03,-0.005,0.109,0.01,0.027,0.094,-0.248 (active),0.129,0.022,-0.03
KIF21A isoform 5 (UniProt Q7Z4S6),0.011,0.036,0.001,0,0.001,-0.011,-0.048,0.048,-0.009,-0.028,0.005,-0.239 (active),-0.004,0.007,-0.058
MARK3 (UniProt P27448),0.013,-0.004,-0.186,-0.05,0.014,0.172,-0.072,-0.08,-0.029,-0.06,-0.035,-0.069,0.445 (active),0.035,0.036
MORF4L1 isoform 2 (UniProt Q9UBU8),0.037,0.069,-0.013,-0.009,0,0,-0.009,-0.007,-0.008,-0.018,0.013,0.058,-0.002,0.015,0.018
MED28 (UniProt Q9H204),0.053,0.053,-0.004,0.053,-0.006,-0.007,0.015,-0.013,-0.005,-0.014,,-0.219,0.003,0.09,
MRPL28 (UniProt Q13084),0.03,-0.111,-0.013,-0.037,0.051,-0.031,0.149,0.057,0.015,-0.058,0.002,-0.037,0.022,0.044,0.129
MAP4K5 (UniProt Q9Y4K4),-0.035,0,0.528 (active),-0.007,0.105,-0.245,0.082,0.468 (active),-0.029,0.11,-0.072,-0.218,-0.008,-0.07,0
MED14 (UniProt O60244),0.027,-0.013,-0.012,-0.015,0.011,-0.021,-0.013,0.011,0.015,0.047,-0.01,-0.21 (active),-0.035,0.002,-0.084
"MICB, A0A140T979",-0.044,0.042,0.024,0.033,-0.055,-0.06,-0.025,-0.004,0.491,0.21,0.068,0.196,-0.121,0.021,0.35
MAP7D3 (UniProt Q8IWC1),-0.012,-0.01,0.03,-0.037,0.029,-0.101,0.014,0.003,-0.016,0.005,0.098,0.037,0.059,-0.046,-0.013
KRAS (UniProt P01116),0.034,-0.014,0.049,0.018,-0.015,0.042,0.129,-0.001,0.005,-0.032,0.033,0.129,0.022,-0.072,-0.021
MRPL27 (UniProt Q9P0M9),-0.112,0.027,0.089,-0.039,0.091,-0.012,0.015,-0.006,0.072,-0.064,,0.087,0.106,-0.008,-0.027
MAP4K4 isoform 3 (UniProt O95819),-0.108,0.03,-0.103,0.002,0.006,-0.103,0.038,0.27 (active),0.02,-0.032,0.041,-0.145,0.045,,0.178
METTL21A (UniProt Q8WXB1),0.017,0.055,0.023,0.026,-0.064,-0.069,-0.005,-0.001,-0.007,0.003,,0.07,-0.016,-0.013,
